Shown are actives, neighbours in structure and some others; about 15% of the full set was active somewhere.
HCV inhibitor – qHTS Assay for Inhibitors of Hepatitis C Virus (HCV). Huh7.5.1 HCVcc-Cre infection, luciferase reporter, 44 h. hit rate 3.4% among 340,000. Potency, µM (highest dose often 41.8 µM), for inactives: top-dose activity change, negative = inhibition, most hits filed as inhibitors. AID 651820, 2012; note: potency is the fitted concentration of half-maximal effect; % is set by controls: 0 for no effect and ±100 for the full control effect
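Luciferase read-out (15 sec integration) after a 15 min room-temperature substrate step quantifies HCVcc-Cre infection. Cells, 1,000 per well, had compound added 4 h post-plating, then virus at ~0.5 moi, and were cultured 44 h.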
Sm TGR block – qHTS Assay for the Inhibitors of Schistosoma Mansoni Peroxiredoxins; purified TGR, DTNB reduction, TNB absorbance 405 nm; hit rate 3% among 360,000; AID 485364, 2010; Potency, µM (series often up to 114 µM), for inactives: top-dose activity change, negative = inhibition, usual class: inhibitors; Schistosoma mansoni thioredoxin glutathione reductase (TGR), Q962Y6; note: potency is the fitted concentration of half-maximal effect; % is set by controls: 0 for no effect and ±100 for the full control effect; nearly all actives have a fitted effect of over 60% in size
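First, TGR (20 nM dispensed) and NADPH were mixed with compound. Second, a 15 min room-temperature incubation followed. Third, further NADPH and then DTNB were added to start the reaction. Finally, TNB absorbance was monitored kinetically.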
Pf growth 96h – Primary qHTS for delayed death inhibitors of the malarial parasite plastid, 96 hour incubation; P. falciparum luciferase reporter growth, 96 h; Potency, µM (doses to about 28.7 µM), for inactives: top-dose activity change, negative = inhibition, hits mostly inhibitors; hit rate 6.9% among 320,000; AID 504834, 2011; note: potency is the fitted concentration of half-maximal effect; % is set by controls: 0 for no effect and ±100 for the full control effect
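Plates of compound plus infected erythrocytes (2% hematocrit, 0.05% parasitemia final) incubate 96 hours, 37 C, 5% CO2. Detection reagent added; reduced luminescence from the parasites' luciferase reporter flags inhibition.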
SARS PLpro yeast – qHTS of Yeast-based Assay for SARS-CoV PLP | S. cerevisiae expressing SARS-CoV PLpro, growth rescue | Potency, µM (series often up to 32.9 µM), for inactives: at the top dose activity, positive = growth rescue, most hits filed as activators | hit rate 0.19% among 330,000 | AID 485353, 2010; calls by dose curve; note: potency is the fitted concentration of half-maximal effect; 0% is about no effect; nearly all actives have a fitted effect of over 55% in size
Pf growth 48h – Primary qHTS for delayed death inhibitors of the malarial parasite plastid, 48 hour incubation | Potency, µM (titrated, usually from 28.7 µM), without a hit: at the highest dose activity change, negative = inhibition, usual class: inhibitors | hit rate 5.9% among 310,000 | P. falciparum luciferase growth in erythrocytes, 48 h; note: potency is the fitted concentration of half-maximal effect; % is set by controls: 0 for no effect and ±100 for the full control effect
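First compound was added to culture medium, then infected red cells at 0.1% parasitemia and 2% hematocrit (final). After incubation at 37 C under 5% CO2, luciferase detection reagent was dispensed and light output recorded.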
HCMV inh – qHTS Assay for inhibitors of the human cytomegalovirus (HCMV). HFF cells, HCMV-luciferase reporter, 72 h; hits give low values. activity change, negative = inhibition, % at 57.5 µM. hit rate 4.5% among 410,000; in the data active = activity change below about -60%; inconclusive = no clear call, values can overlap the other calls; inactive = above about -39%; note: % is set by controls: 0 for no effect and ±100 for the full control effect
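After 16 h attachment at 37C, HFF cells received test compound and HCMV-luciferase (1 PFU/cell); reporter luminescence read 72 h later, data normalized against buffer-only and known inhibitor Salinomycin.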
* = called active by the depositor; ? = inconclusive; nt = no result given; ! = a repeat was not active; [ ] = remark or other dose. Unless noted, calls come from the whole dose curve; as a rule, active = well fitted curve in the direction sought with a large enough effect; inconclusive = small, poorly fitted or top-dose-only effect, or another doubt; inactive = no such curve, though single readings can be large; an effect the other way counts as inactive or inconclusive.

SMILES	HCV inhibitor	Sm TGR block	Pf growth 96h	SARS PLpro yeast	Pf growth 48h	HCMV inh
O=C(COC(=O)Cn1[nH]c(=O)c2ccccc2c1=O)NNC(=O)c1ccccc1	7%	-7%	-7%	-9%	-16%	-19
Cc1ccc(C)c(C(=O)CN2C(=O)NC3(CCc4ccccc43)C2=O)c1 (stereo unspecified)	-8%	-1%	15µM*	0%	?	-14
O=C1C2CCCN2C(=O)N1CCCCN1CCN(c2cccc(Cl)c2)CC1 (stereo unspecified)	?	0%	13µM*	3%	-10%	-17
CC(=O)Nc1cccc(C(=O)OC(C)C(=O)Nc2ccc(S(=O)(=O)N3CCCC3)cc2)c1 (stereo unspecified)	?	-3%	-25%	-2%	-4%	12
CC(C)NC(=S)N/N=C/c1ccc(N2CCOCC2)cc1	0%	-21%	55%	6%	19%	-1
COc1cc(C)c(C2NC(=O)c3ccccc3N2)cc1C (stereo unspecified)	?	nt	nt	nt	nt	60
C=C[C@H]1CN2CC[C@H]1C[C@@H]2[C@@H](O)c1ccnc2ccccc12	24%	-3%	0.0041µM*	nt	0.033µM*	-2
COc1ccc(CCNc2ncnc3c2c(-c2ccccc2)cn3-c2cccc(Cl)c2)cc1OC	nt	24%	nt	nt	nt	25
COc1ccc(CNC(=O)C/C(C)=N/NC(=O)c2ccc(OC)cc2OC)cc1	?	-18%	-2%	0%	4%	-13
CCOc1ccccc1NC(=O)CC(O)(C(F)(F)F)C(F)(F)F	10%	0%	40%	-4%	-4%	26
COC(=O)C(C)n1cnc2c(nnn2-c2ccc(OC)cc2)c1=O (stereo unspecified)	14%	30%	4.1µM*	12%	14%	-7
O=C(CSc1ncnc2c1sc1ccccc12)Nc1ccc(Br)cc1	-27%	-32%	13µM*	2%	-2%	-31
OCCN1CCN(c2nc(-c3ccccc3O)nc3ccccc23)CC1	22µM*	4%	?	-5%	-17%	38
CCN(CC(=O)Nc1ccc(NC(C)=O)cc1)C(=O)c1oc2c(ccc3ccccc32)c1C	-21%	4%	12µM*	4%	?	-74*
COc1ccc(/C=N/NC(=O)c2ccc(N)cc2)cc1Cn1cc([N+](=O)[O-])cn1	?	-2%	12µM*	1%	7%	-5
CC(C)n1c(=O)c2ccccc2n1Cc1cn(-c2ccc(Cl)cc2)nn1	nt	nt	nt	nt	nt	3
CCOc1ccccc1N(CC(=O)Nc1cccc2ccccc12)S(C)(=O)=O	9%	-13%	2%	-3%	-23%	-17
CCOC(=O)CSc1nc2ccccc2c(=O)n1Cc1ccco1	13µM*	-5%	1%	-1%	-2%	2
O=C1NC(=O)N(Cc2ccccc2)C(=O)/C1=C/c1cnc(-c2ccccc2)nc1	-5%	10µM*	15%	2%	22%	47
CC(Oc1ccccc1)C(=O)Nc1ccc(S(=O)(=O)N2CCN(C)CC2)cc1 (stereo unspecified)	33%	-5%	0.066µM*	nt	?	-19
Cc1[nH]n(-c2ccccc2)c(=O)c1C(c1ccccc1C(=O)O)c1c(C)[nH]n(-c2ccccc2)c1=O	15%	-1%	-22%	11%	-25%	20
Cc1sc2nc(CN3CCOCC3)nc(Cl)c2c1C	-3%	-22%	?	-4%	-26%	-17
Cc1ccnn1-c1ccc(C(=O)OCC(=O)Nc2ccc(F)cc2)cc1	-17%	-1%	0%	-10%	35%	-4
Cc1cccc(C)c1NC(=O)C(c1ccccc1)N1CCN(C/C=C/c2ccccc2)CC1 (stereo unspecified)	nt	nt	nt	nt	nt	-16
COc1ccc(CC(NC(C)=O)C(=O)NC2CCN(C(=O)C3CCCCC3)CC2)cc1OC (stereo unspecified)	5%	-3%	30%	-1%	7%	-68*
SMILES	HCV inhibitor	Sm TGR block	Pf growth 96h	SARS PLpro yeast	Pf growth 48h	HCMV inh
Nc1ncnc(N)c1NC(=O)c1ccccc1	nt	nt	nt	nt	nt	-101*
CC(=O)N1c2ccc(S(=O)(=O)NCC3CCC(C(=O)Nc4cc(C)ccc4C)CC3)cc2CC1C (stereo unspecified)	nt	4%	nt	nt	nt	-16
Cc1ccc(-n2nnnc2CCl)cc1	?	5.6µM*	-1%	0%	-15%	12
Fc1ccccc1N1CCN(c2ncnc3onc(-c4cccc(Cl)c4)c23)CC1	nt	0%	nt	nt	nt	-36
O=C(c1cc(-c2ccncc2)nc2ccc(Br)cc12)N1CCN(Cc2ccc3c(c2)OCO3)CC1	-18%	-9%	5%	-2%	10µM*	0
CC(C)n1cnc2c(NCc3ccc(S(N)(=O)=O)cc3)nc(NCc3ccc(S(N)(=O)=O)cc3)nc21	22%	29%	?	2%	?	11
CCn1cc([N+](=O)[O-])c(C(=O)N2N=C(c3ccc(O)c(OC)c3)CC2c2ccccc2O)n1 (stereo unspecified)	?	-3%	15µM*	-1%	?	-1
CCCN(C(=O)CCl)C1=CCCCC1	13µM*	11µM*	-37%	1%	?	-100*
O=C(c1cccc(C(F)(F)F)c1)C1CCCN(C(=O)CN2CCOC2=O)C1 (stereo unspecified)	nt	6%	-1%	-2%	1%	-28
Cn1cccc1/C=C1\C(=O)NC(=O)N(Cc2ccco2)C1=O	14%	40µM*	2%	2%	-14%	?
O=C(NCC1COc2ccccc2O1)c1ccc(Cl)c(S(=O)(=O)N2CCCC2)c1 (stereo unspecified)	?	-2%	9.3µM*	-1%	9.3µM*	-69*
N[C@@H](Cc1cc(I)c(Oc2ccc(O)c(I)c2)c(I)c1)C(=O)O	?	50µM*!	?	1%	?	-38
CCCCCNC(=O)C1(C)CCc2nc3ccccc3n21 (stereo unspecified)	nt	nt	nt	nt	nt	52
Cc1ccc(CSc2nnc(Nc3ccc(C)cc3)s2)cc1	-9%	1%	-28%	-5%	nt	9
Cc1ccc(S(=O)(=O)N(C)C)cc1-n1c(SCC(=O)Nc2ccccc2)nc2ccccc2c1=O	?	-5%	?	-5%	?	-72*
CCN(CC)CCNc1nc2c(c(=O)[nH]c(=O)n2C)n1CC(O)COc1ccc(Cl)cc1Cl (stereo unspecified)	17%	0%	12µM*	-3%	?	-15
O=C(Nc1ccc(NC(=O)c2cccs2)cc1Cl)c1ccco1	0%	6%	13%	-3%	86%	-14
Cc1ccc(C(=O)c2c(C)oc3c2C(=O)C(=O)c2ccccc2-3)cc1	7.1µM*	?	?	-43%	?	nt
CC(C)(C)c1ccc(C(O)c2ncc(-c3ccc(F)cc3)[nH]2)cc1 (stereo unspecified)	nt	nt	nt	nt	nt	9
